From PubChem BioAssay (NCI) come the findings set out here.

This is part of a sample that, as a whole, favours compounds with a hit. Of some 83,000 tested, about 20% had one in any assay.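 Values shown are percent growth following 48 h exposure of cells in 96-well plates to a single concentration of compound; below 10 was considered active.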 Values without a mark were called inactive. Activity calls are given as the source filed them.

What all share (test): NCI-60 one-dose screen, 48 h (100 = growth as untreated, 0 = no growth, -100 = all killed)
What all share (conditions): 10 µM unless noted

The subject of assay [1] is NCI-H23 lung.
The test system of assay [2] is NCI-H226 lung.
Assay [3] relates to NCI-H322M lung.
Assay [4] has as its system HOP-62 NSCLC.
The test system of assay [5] is HOP-92 NSCLC.
Assay [6] has as its system A549/ATCC NSCLC.
Assay [7] concerns 786-0 renal.
The subject of assay [8] is COLO 205 colon.
In assay [9] the test system is DU-145 prostate.
The subject of assay [10] is K-562 leukemia.
The subject of assay [11] is MALME-3M melanoma.
The subject of assay [12] is MDA-MB-231 breast.
Assay [13] concerns SF-268 CNS.
Assay [14] deals with SF-295 CNS.
Assay [15] concerns SF-539 CNS.
Assay [16] relates to M14 melanoma.
Assay [17] deals with RXF 393 renal.
The test system of assay [18] is UACC-257 melanoma.
For assay [19], the system named is NCI-H460 lung.

With `Cc1sc2nc3c4ccccc4c(NCCCN(C)C)nn3c(=O)c2c1C`, the growth in assay [1] was 60.9%; in assay [2], 42.8%; in assay [3], 83.1%; in assay [4] it was 61.7%; in assay [5], 29%; in [6], 15%. The growth in assay [7] is 55.7%; in assay [8], -57.4% (active); in assay [9], 41.5%; in assay [10], -73.8% (active); in [11], -42.2% (active); in assay [12], -23.6% (active). Moreover, the growth was 66.7% in assay [13], 65.6% in [14], 29% in assay [15] and -95.6% (active) in assay [16].

Turning to `CCOC(CNCc1cc(C)c2[nH]c3ccccc3c2c1C)OCC`, the growth is 82.2% in assay [1]; 70% in assay [2]; 83.2% in [3]; 98.1% in [4]; 64.1% in assay [5]; 81% in [6]. In addition, the growth in assay [7] was 65%; in assay [8], -25.4% (active); in assay [9], 109%; in assay [10], 34.3%; in assay [12] it was 63%; in [17] it was 73.2%. For the same molecule, the growth is 86.2% in assay [13]; 60.2% in assay [14]; 83.7% in assay [15]; 76% in assay [18]; 64.9% in [16].

For the molecule `CCOC(=O)CCC(=O)O[C@H]1[C@H](O[C@@H]2[C@@H](C)[C@H](O[C@H]3C[C@@](C)(OC)[C@@H](O)[C@H](C)O3)[C@@H](C)C(=O)O[C@H](CC)[C@@](C)(O)[C@H](O)[C@@H](C)C(=O)[C@H](C)C[C@@]2(C)O)O[C@H](C)C[C@@H]1N(C)C`, the growth in [1] was 99.6%; in assay [2], 97.2%; in assay [3], 90.2%; in assay [4] it was 94.6%; in [19], 119%; in assay [5], 102%. In addition, the growth in [7] was 98.2%; in assay [8], 109%; in assay [9] it was 119%; in assay [11], 99.4%; in assay [12] it was 106%; in [17], 110%. In addition, the growth is 115% in assay [13]; 104% in [14]; 101% in assay [15]; 113% in assay [18]; 97.2% in assay [16].

Turning to `CC(NC(=O)Oc1cccc2ccccc12)c1ccccc1` (stereo not given), the growth in assay [1] was 92.8%; in assay [2], 99.7%; in assay [3], 107%; in [4], 100%; in assay [5], 103%; in assay [6], 73.1%. For the same molecule, the growth is 103% in assay [7]; 110% in assay [8]; 107% in [9]; 84.1% in [10]; 77.6% in [12]; 105% in [17]. The growth in assay [13] is 78.1%; in assay [14] it was 107%; in assay [15], 97.9%; in assay [18], 73.2%; in assay [16], 107%.

`COc1ccc2nc(-c3ccc(Cl)cc3)cc(-c3nnc(SCC(=O)Nc4ccc(C(C)=O)cc4)n3-c3ccccc3)c2c1`: the growth was 100% in assay [1]; 99.1% in assay [2]; 91.5% in assay [3]; 100% in assay [4]; 111% in [5]; 93.2% in [6]. Besides, the growth is 91.4% in assay [7]; 101% in [8]; 105% in assay [9]; 104% in [10]; 92.9% in assay [11]; 86.8% in assay [12]. In addition, the growth is 102% in assay [17]; 87.3% in assay [13]; 102% in [14]; 85.4% in assay [15]; 110% in assay [18]; 93.8% in assay [16].

With `O=C(Nc1cccc(Cl)c1)Nc1cccc(Cl)c1`, the growth in [1] is 35.8%; in assay [2], 81.1%; in assay [3], 79.1%; in assay [4], 88.2%; in [5], 87.6%; in assay [6], 52.4%. The growth in assay [7] is 77.1%; in assay [8] it was 89.2%; in assay [9] it was 78.6%; in assay [10], 19.6%; in assay [11], 68.1%; in assay [12], 85.3%. Besides, the growth in [17] was 132%; in assay [13], 88.6%; in assay [14] it was 24.8%; in assay [15] it was 91.4%; in assay [18], 105%; in assay [16], 75.7%.

Take `COC(=O)C1=CCC(n2cnc3c(N)ncnc32)O1` (stereo not given): the growth in assay [1] is 92%; in [2], 87.5%; in [3], 94.4%; in assay [4], 94.3%; in assay [5], 89.9%; in [6] it was 96.5%. Also, the growth was 107% in assay [7]; 103% in [8]; 113% in assay [9]; 91.8% in assay [10]; 108% in assay [11]; 98.5% in assay [12]. The growth in [17] was -7.73% (active); in [13], 121%; in assay [14], 113%; in assay [15] it was 98%; in assay [18], 105%; in assay [16], 105%.

With `CC(=O)c1nn(-c2ccccc2)c(=Nc2ccccc2)cc1C`, the growth in [1] is 107%; in [2], 98.1%; in assay [3], 103%; in [4], 91.7%; in [5], 55.2%; in assay [6], 99.7%. In addition, the growth in assay [7] was 107%; in assay [8], 109%; in [9], 107%; in [10] it was 97.3%; in assay [11] it was 120%; in assay [12], 90.2%. Moreover, the growth in assay [17] was 102%; in assay [13], 114%; in [14] it was 86.9%; in assay [15], 107%; in assay [16], 120%.

For `CC(C)CNc1nc(N=[N+]=[N-])nc(NCC(C)C)n1`, the growth is 59.9% [100 µM] in assay [1]; 75.8% [100 µM] in assay [2]; 92.5% [100 µM] in assay [3]; 84.1% [100 µM] in [4]; -6.14% [100 µM] (active) in assay [5]; 56.3% [100 µM] in assay [6]. For the same molecule, the growth in assay [7] is 55.5% [100 µM]; in assay [8], 99.2% [100 µM]; in [9], 80.1% [100 µM]; in assay [10] it was 33.5% [100 µM]; in [11] it was 72.7% [100 µM]; in assay [12], 48.5% [100 µM]. The growth in [17] was 70.8% [100 µM]; in assay [13] it was 63.3% [100 µM]; in [14], 36.5% [100 µM]; in [18], 62.7% [100 µM]; in [16] it was 57.7% [100 µM].
